In all, about 330,000 compounds went through this assay and about 1,700 (0.52%) were called active. Calls come from the whole dose curve; as a rule, active = well fitted inhibition curve with a large enough effect; inconclusive = small, poorly fitted or top-dose-only effect; inactive = no such curve, though single readings can be large or run the other way. The list comes from a sample in which actives are over-represented; it also holds similar structures and randomly drawn compounds.
Potency is the fitted concentration of half-maximal effect.

Sequence of Beta-lactamase (Escherichia coli (strain K12)) (P00811 whole entry, looked up): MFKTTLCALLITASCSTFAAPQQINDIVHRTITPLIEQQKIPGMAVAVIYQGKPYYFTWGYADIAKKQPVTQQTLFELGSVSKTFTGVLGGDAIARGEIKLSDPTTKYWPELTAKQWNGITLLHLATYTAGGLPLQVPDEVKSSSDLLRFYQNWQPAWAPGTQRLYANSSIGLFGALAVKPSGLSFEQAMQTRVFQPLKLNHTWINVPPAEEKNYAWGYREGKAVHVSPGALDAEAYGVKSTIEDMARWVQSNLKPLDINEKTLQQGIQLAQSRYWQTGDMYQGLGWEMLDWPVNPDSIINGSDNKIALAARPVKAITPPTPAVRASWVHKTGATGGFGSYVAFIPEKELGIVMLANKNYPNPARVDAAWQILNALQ

This experiment has as its target Beta-lactamase (Escherichia coli (strain K12)) (UniProt P00811). Description: qHTS Inhibitors of AmpC Beta-Lactamase (assay without detergent). Note: nearly all actives have a fitted effect of over 20% in size. To be noted: AmpC nitrocefin hydrolysis, absorbance 480 nm, 0.0001% Triton; series mostly up to 57.1 µM; activity change, negative = inhibition: at the top concentration. The procedure: NIH Molecular Libraries Probe Production Network [MLPCN] NIH Chemical Genomics Center [NCGC] Assay Provider: Professor Brian Shoichet, UCSF Assay Overview: This aggregation profiling approach exploits the sensitivity of aggregate formation to detergent. Inhibition of b-lactamase is measured in the presence and absence of 0.01% Triton X-100. This particular assay had the prescence of 0.01% Triton X-100. See Pubchem assay "Promiscuous and Specific Inhibitors of AmpC Beta-Lactamase (assay without detergent)" for related screen. Compounds that inhibit only in the absence of detergent are considered likely promiscuous aggregators. A screen of 1,030 compounds was performed in Brian Shoichet's lab in 96-well format. AmpC activity was measured by following the absorbance at 480 nm. Nitrocefin is a chromogenic substrate: while nitrocefin is yellow (lmax 390 nm), the product of its hydrolysis is red (lmax 486 nm, 17,000 M-1). AmpC beta lactamase was provided by Shoichet Lab, UCSF.
Buffer: 20 mM phosphate buffer, pH 7.0 Triton X-100: No Detergent screen: 0.0001%, Detergent screen: 0.01%. Reagents/Controls: Buffer in columns 3 and 4 as negative control (no enzyme). 5.3 nM AmpC in columns 1, 2, 5-48. Titration of UCSF compound 9 control (from 10 mM, then 1:2) pin-transferred to column 2. Column 1 is neutral (100% activity). Assay Steps: Six uL of reagents were dispensed to 1536-well Greiner black clear bottom plates. Compounds and controls (23 nL) were transferred via Kalypsys PinTool. The plates were incubated for 15 min at room temperature, and then 2 uL of 800 uM solution of nitrocefin was added to start the reaction. The plates were immediately transferred to and read every 20 seconds for 4 min on ViewLux (Perkin-Elmer) High-throughput CCD imager using 480 nm absorbance protocol. During dispense, reagent bottles were kept submerged into 4 deg C water bath. Keywords: NIH Roadmap, MLSCN, MLI, MLSMR, qHTS, NCGC, AmpC Beta-Lactamase, Aggregation
As for `CC1CCN(C(=O)/C(=C\c2ccccc2F)NC(=O)c2ccccc2)CC1`, the “activity change, negative = inhibition” value is 9.38% (inactive).

Take `Cc1ccc2c(c1)c1ncnc(N3CCc4ccccc4C3)c1n2C`: the “activity change, negative = inhibition” value is 1.78% (inactive).

With `Cc1nn(CC(=O)NCC2CCCO2)c(=O)c2cc3ccccc3n12` (stereo not given), the “activity change, negative = inhibition” value is -8.11% (inactive).

For `CCCC(CNC(=O)COC(=O)C1=NNC(=O)CC1)c1ccc(Cl)cc1Cl` (stereo not given), the “activity change, negative = inhibition” value was 71.9% (inactive).

For the compound `COc1cccc(CNC(=O)CN(C)S(=O)(=O)c2ccc3c(c2)c(=O)n(C)c(=O)n3C)c1`, the “activity change, negative = inhibition” value is 19.8% (inactive).

Consider `CC(=O)N1CCN(S(=O)(=O)c2c(F)cc(F)c(Cl)c2F)CC1`, for which the “activity change, negative = inhibition” value is -2.46% (inactive).

As to `O=C(NC1CCCCC1)c1cc(C2CC2)on1`, the “activity change, negative = inhibition” value is -16.9% (inactive).

On to `Cc1nn(Cc2ccc(F)cc2)c(C)c1NC(=O)c1noc2c1CCc1ccccc1-2`, for which the Potency was 11.2 µM (active).

Consider `COc1ccc(C(C#N)Nc2ccccc2C)cc1` (stereo not given), for which the “activity change, negative = inhibition” value is 12.4% (inactive).

Turning to `O=C1Cc2cc(S(=O)(=O)Nc3cccc(F)c3)ccc2N1`, the “activity change, negative = inhibition” value is -41.8% (inactive).

On to `CCOCCn1[nH]c2ccccc2c1=O`, for which the “activity change, negative = inhibition” value was -13% (inactive).

Regarding `COc1ccc(-n2nnnc2SCC(=O)c2ccc(OC)c(OC)c2)cc1`, the “activity change, negative = inhibition” value was 97.5% (inactive).

Take `Cc1ccc(NC(=O)CC2S/C(=N/N=C3\CCCc4ccccc43)NC2=O)cc1` (stereo not given): the Potency is 3.16 µM (active).

`O=C(CSc1nnc2scc(-c3ccc(F)cc3)n12)NCc1ccco1`: the “activity change, negative = inhibition” value is -21.6% (inactive).

Take `N#Cc1ccccc1Sc1ccccc1C(=O)OCC(=O)NC1CCCCC1`: the Potency was 35.5 µM (active).

As to `COc1ccccc1C(=O)Nc1ccc(OCc2nnc3c4ccccc4c(C)nn23)cc1`, the “activity change, negative = inhibition” value was 208% (inactive).

On to `CC(=NCc1ccco1)c1c(C(F)(F)F)[nH]n(-c2nc3ccccc3s2)c1=O`, for which the “activity change, negative = inhibition” value is -14.9% (inactive).

As for `COC(=O)c1ccc(/C=N/N2C(C)CCCC2C)cc1` (stereo not given), the “activity change, negative = inhibition” value is -6.66% (inactive).

Regarding `CCn1nnc(NC(=O)c2c(OC)cccc2OC)n1`, the “activity change, negative = inhibition” value is -5.33% (inactive).

Turning to `Cc1ccc(NS(=O)(=O)c2ccc(C(C)(C)C)cc2)cn1`, the “activity change, negative = inhibition” value was -22.9% (inactive).

For `Cc1cc(C(=O)N/N=C/c2ccc(O)c([N+](=O)[O-])c2)c(C)n1-c1ccc(F)cc1`, the Potency was 17.8 µM (active).

Turning to `O=C(CN1CCCC1)Nc1sc2c(c1C(=O)Nc1ccccc1)CCCC2`, the “activity change, negative = inhibition” value is 10.1% (inactive).

For `COC(=O)C1=C(Nc2ccc(OC)cc2)C=C(C)C(C(=O)OC)C1c1ccc(C)cc1` (stereo not given), the “activity change, negative = inhibition” value was 7.69% (inactive).

As for `O=C(CSc1nc(O)c(Cc2ccccc2)c(=O)[nH]1)Nc1nc2c(s1)CCCC2`, the “activity change, negative = inhibition” value is -39.3% (inactive).

With `Cc1ccc(S(=O)(=O)N(CC(=O)NCc2ccco2)c2ccccc2C)cc1`, the “activity change, negative = inhibition” value is -17% (inactive).

Take `Cc1cc(NC(=O)C(C)N2C(=O)c3ccccc3S2(=O)=O)no1` (stereo not given): the Potency is 25.1 µM (active).

For the compound `O=C(Cn1cc2c(n1)CCCCC2)NCCN1CCOCC1`, the “activity change, negative = inhibition” value is -5.23% (inactive).

Regarding `O=C(CSC(=S)N1CCOCC1)c1ccccc1`, the “activity change, negative = inhibition” value is -17% (inactive).

For `COc1ccc(CC(=O)N[C@@H]2c3cc(OC)c(OC)cc3C[C@H]2OCc2ccccc2)cc1`, the “activity change, negative = inhibition” value was 142% (inactive).

In the case of `Cn1c(=O)c2c(nc(NCCNC(=O)c3ccco3)n2Cc2ccccc2F)n(C)c1=O`, the “activity change, negative = inhibition” value is -7.23% (inactive).

With `Nc1cc(N2CCCCCC2)c2nonc2c1[N+](=O)[O-]`, the “activity change, negative = inhibition” value is -9.46% (inactive).

With `CCOP(=O)(OCC)C(Nc1ccc([N+](=O)[O-])cc1)c1ccc(Cl)cc1` (stereo not given), the “activity change, negative = inhibition” value was 83.3% (inactive).

For `CCOc1ccc(-n2cnc3c(=O)[nH]c(N)nc32)cc1`, the “activity change, negative = inhibition” value is -18.8% (inactive).

`Cc1nc(SCC(=O)N2CCc3ccccc3C2)c2c(C)c(C)sc2n1`: the Potency is 0.158 µM (active).

`Cc1ccc(S(=O)(=O)N2CCCC2CO)cc1` (stereo not given): the “activity change, negative = inhibition” value was -11.5% (inactive).

As to `Cn1c(-c2ccc(F)cc2)cnc1SCC(=O)NCc1ccco1`, the “activity change, negative = inhibition” value is 3.42% (inactive).

Turning to `COc1cccc2c1OCC1COc3c(c(=O)n(C)c(=O)n3C)C21` (stereo not given), the “activity change, negative = inhibition” value is -17.4% (inactive).

`O=S(=O)(Nc1ncccn1)c1ccc(NS(=O)(=O)c2cccc(Cl)c2Cl)cc1`: the “activity change, negative = inhibition” value was -27.4% (inactive).

On to `Cc1cc(NC(=O)CSCc2ccccc2C)no1`, for which the “activity change, negative = inhibition” value is -5.58% (inactive).

Take `O=C(O)CCN=C1CCc2ccccc2N1`: the “activity change, negative = inhibition” value is -16.2% (inactive).

As for `COCCNC(=O)Cn1cc2c(n1)CCCCC2`, the “activity change, negative = inhibition” value is 0.855% (inactive).

On to `N#C/C(=C(/O)COC(=O)COc1ccc(Cl)cc1)c1nc2ccccc2[nH]1`, for which the Potency is 11.2 µM (active).

Turning to `Clc1cccc(CN2COc3c(cc(Cl)c4cccnc34)C2)c1`, the Potency was 35.5 µM (active).

Take `CCn1c2ccccc2c2cc(NC(=O)Nc3ccc([N+](=O)[O-])cc3C)ccc21`: the “activity change, negative = inhibition” value was -19.7% (inactive).

Take `CCCCn1c(N)c(N(CCOC)C(=O)COc2c(C)cccc2C)c(=O)[nH]c1=O`: the “activity change, negative = inhibition” value is -17.2% (inactive).

As to `CC(C)CN(C(=O)COC(=O)c1ccc2ccccc2c1)c1c(N)n(Cc2ccccc2)c(=O)[nH]c1=O`, the “activity change, negative = inhibition” value was -12.6% (inactive).

As to `Cc1nc(Cl)c2oc3ccccc3c2n1`, the Potency is 0.158 µM (active).

Take `CC(=O)Nc1ccc(S(=O)(=O)Nc2ccc(-c3ccc4nnc(C)n4n3)cc2)cc1`: the “activity change, negative = inhibition” value is 17.8% (inactive).

For the compound `COCCCNC(=S)N1CCN(c2nc(-c3cccc(OC)c3)cs2)CC1`, the “activity change, negative = inhibition” value was 136% (inactive).

Regarding `CC(=O)Nc1cccc(C(=O)OCC(=O)Nc2nnc(-c3ccccc3)o2)c1`, the “activity change, negative = inhibition” value is -23.2% (inactive).

For the origin of these results see PubChem BioAssay AID485341 (National Center for Advancing Translational Sciences (NCATS), 2010).
